Binding signal data for 1 sequence are collected here from paper PMC7862700, “An all-to-all approach to the identification of sequence-specific readers for epigenetic DNA modifications on cytosine”.

Test in all cases: DAPPL (digital affinity profiling via proximity ligation, sequencing); 10 mM Tris-HCl pH 7.5, 50 mM NaCl, 1 mM DTT, 4% glycerol, room temperature, 30 min; GST-TFs on glutathione beads, 16-mer random dsDNA library, 0.1% formaldehyde crosslink after washing; high values mean tight binding
One assay addresses T1, FEV (Homo sapiens, UniProt Q99581 1-238).
T1 sequence: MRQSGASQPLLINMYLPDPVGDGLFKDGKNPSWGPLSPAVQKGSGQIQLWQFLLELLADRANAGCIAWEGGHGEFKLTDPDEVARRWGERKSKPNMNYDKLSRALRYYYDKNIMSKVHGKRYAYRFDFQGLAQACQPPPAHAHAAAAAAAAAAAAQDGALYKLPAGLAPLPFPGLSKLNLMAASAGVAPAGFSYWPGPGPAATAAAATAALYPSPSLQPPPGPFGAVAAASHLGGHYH
The settings on record: protein: recombinant; tags: N-terminal GST; dsDNA, one strand shown. Put shortly: (§1)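 Pools were built from human transcription factors expressed in yeast as GST fusions, captured on glutathione beads and DNA-barcoded, along with a tag-only sample. Incubation with 200 nmole of a 16-mer random double-stranded DNA library lasted 30 min at room temperature in Tris/NaCl/DTT/glycerol buffer, and was followed by washing, 0.1% formaldehyde crosslinking, proximity ligation, PCR amplification and Illumina NextSeq500 sequencing. Binding signal is the quotient of each hexamer's read frequency for a factor and its frequency for the tag-only sample.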

The target of the next assay is ETV5 (Homo sapiens, UniProt P41161 1-510). The following applies: protein: recombinant; tags: N-terminal GST; dsDNA, one strand shown. In short, it runs like this: as §1
In another assay the target is HSF1 (Homo sapiens, UniProt Q00613 1-529). The settings on record: protein: recombinant; tags: N-terminal GST; chain copies: 3; dsDNA, one strand shown. In short, it runs like this:
as §1

In a further assay the target is T2, SPIC (Homo sapiens, UniProt Q8N5J4 1-248).
T2 sequence: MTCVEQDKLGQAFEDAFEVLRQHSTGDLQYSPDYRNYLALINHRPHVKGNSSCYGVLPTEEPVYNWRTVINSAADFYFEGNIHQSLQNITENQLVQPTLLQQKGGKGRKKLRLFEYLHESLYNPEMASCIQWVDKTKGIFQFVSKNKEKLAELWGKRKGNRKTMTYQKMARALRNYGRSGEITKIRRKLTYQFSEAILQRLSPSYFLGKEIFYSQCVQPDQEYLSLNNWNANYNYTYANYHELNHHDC
The settings on record: protein: recombinant; tags: N-terminal GST; dsDNA, one strand shown. In short, it runs like this: as §1

The target of a further assay is ELF4 (Homo sapiens, UniProt Q99607 1-663). The following applies: protein: recombinant; tags: N-terminal GST; dsDNA, one strand shown. In short, it runs like this: as §1
A further assay addresses T3, ELK4 (Homo sapiens, UniProt P28324-2 1-405).
T3 sequence: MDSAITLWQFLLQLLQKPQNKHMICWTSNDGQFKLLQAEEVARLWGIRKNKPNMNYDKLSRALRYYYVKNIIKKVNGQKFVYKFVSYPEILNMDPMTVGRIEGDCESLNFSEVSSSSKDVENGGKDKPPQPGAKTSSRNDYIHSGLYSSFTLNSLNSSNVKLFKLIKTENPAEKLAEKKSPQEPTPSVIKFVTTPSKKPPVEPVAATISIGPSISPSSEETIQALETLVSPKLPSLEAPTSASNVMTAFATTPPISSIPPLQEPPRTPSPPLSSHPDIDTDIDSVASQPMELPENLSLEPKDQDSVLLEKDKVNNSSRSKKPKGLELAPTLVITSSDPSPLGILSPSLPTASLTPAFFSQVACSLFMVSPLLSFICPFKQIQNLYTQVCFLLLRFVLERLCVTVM
The following applies: protein: recombinant; tags: N-terminal GST; dsDNA, one strand shown. Put shortly: as §1

The target in another assay is T4, ETV2 (Homo sapiens, UniProt O00321 1-342).
T4 sequence: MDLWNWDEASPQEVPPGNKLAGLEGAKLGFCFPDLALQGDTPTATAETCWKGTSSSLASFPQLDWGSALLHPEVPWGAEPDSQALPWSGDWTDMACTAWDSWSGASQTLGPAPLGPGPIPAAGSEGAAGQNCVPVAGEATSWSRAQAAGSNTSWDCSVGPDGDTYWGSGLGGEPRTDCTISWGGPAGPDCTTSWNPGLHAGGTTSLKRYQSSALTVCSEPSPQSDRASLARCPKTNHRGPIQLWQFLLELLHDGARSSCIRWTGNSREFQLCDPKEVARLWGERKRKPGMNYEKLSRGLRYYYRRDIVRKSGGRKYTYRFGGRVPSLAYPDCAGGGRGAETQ
The following applies: protein: recombinant; tags: N-terminal GST; dsDNA, one strand shown. Put shortly:
as §1

For the next assay, the target named is T5, ELF3 (Homo sapiens, UniProt P78545 1-371).
T5 sequence: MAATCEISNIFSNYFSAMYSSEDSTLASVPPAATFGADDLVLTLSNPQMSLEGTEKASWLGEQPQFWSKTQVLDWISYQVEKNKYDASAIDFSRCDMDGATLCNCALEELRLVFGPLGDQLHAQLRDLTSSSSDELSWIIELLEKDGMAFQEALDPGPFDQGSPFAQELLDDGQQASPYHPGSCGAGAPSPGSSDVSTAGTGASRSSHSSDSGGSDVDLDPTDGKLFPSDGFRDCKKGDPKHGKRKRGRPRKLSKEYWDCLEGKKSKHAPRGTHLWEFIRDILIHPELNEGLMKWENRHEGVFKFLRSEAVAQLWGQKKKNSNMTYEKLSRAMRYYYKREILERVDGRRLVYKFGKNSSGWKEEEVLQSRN
The following applies: protein: recombinant; tags: N-terminal GST; dsDNA, one strand shown. In short, it runs like this: as §1

For a further assay, the target named is CRX (Homo sapiens, UniProt O43186 1-299). The following applies: protein: recombinant; tags: N-terminal GST; dsDNA, one strand shown. In short, it runs like this: as §1
A further assay has as its target ETV1 (Homo sapiens, UniProt P50549 1-477). The following applies: protein: recombinant; tags: N-terminal GST; dsDNA, one strand shown. Put shortly:
as §1

For a further assay, the target named is T6, ERF (Homo sapiens, UniProt P50548 1-548).
T6 sequence: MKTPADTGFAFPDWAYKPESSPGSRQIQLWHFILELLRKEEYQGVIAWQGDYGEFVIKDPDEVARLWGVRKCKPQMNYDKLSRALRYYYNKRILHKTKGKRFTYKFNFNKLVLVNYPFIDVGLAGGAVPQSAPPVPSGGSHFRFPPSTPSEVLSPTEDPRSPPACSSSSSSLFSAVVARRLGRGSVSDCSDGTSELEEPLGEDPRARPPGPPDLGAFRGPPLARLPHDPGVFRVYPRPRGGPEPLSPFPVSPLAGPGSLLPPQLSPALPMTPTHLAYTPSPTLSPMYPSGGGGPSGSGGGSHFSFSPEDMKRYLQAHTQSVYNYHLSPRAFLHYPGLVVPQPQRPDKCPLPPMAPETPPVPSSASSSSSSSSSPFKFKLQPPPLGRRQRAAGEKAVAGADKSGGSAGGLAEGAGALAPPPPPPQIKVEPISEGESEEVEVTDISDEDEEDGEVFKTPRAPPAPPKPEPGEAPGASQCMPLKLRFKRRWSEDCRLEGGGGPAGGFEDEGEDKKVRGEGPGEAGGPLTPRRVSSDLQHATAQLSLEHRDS
The settings on record: protein: recombinant; tags: N-terminal GST; dsDNA, one strand shown. In short, it runs like this:
as §1

In another assay the target is T7, ETV3L (Homo sapiens, UniProt Q6ZN32 1-361).
T7 sequence: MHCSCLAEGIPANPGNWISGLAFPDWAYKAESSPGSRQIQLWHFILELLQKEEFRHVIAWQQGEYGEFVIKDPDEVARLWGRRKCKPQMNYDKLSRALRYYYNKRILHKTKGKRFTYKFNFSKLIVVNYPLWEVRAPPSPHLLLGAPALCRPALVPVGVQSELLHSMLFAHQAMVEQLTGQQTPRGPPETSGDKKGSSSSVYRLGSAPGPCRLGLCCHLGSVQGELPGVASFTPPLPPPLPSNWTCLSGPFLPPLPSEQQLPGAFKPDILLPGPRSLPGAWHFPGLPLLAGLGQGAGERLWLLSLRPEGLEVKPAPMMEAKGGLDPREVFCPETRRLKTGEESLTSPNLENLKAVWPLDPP
The following applies: protein: recombinant; tags: N-terminal GST; dsDNA, one strand shown. Put shortly:
as §1

The target of a further assay is T8, ETS2 (Homo sapiens, UniProt P15036 1-469).
T8 sequence: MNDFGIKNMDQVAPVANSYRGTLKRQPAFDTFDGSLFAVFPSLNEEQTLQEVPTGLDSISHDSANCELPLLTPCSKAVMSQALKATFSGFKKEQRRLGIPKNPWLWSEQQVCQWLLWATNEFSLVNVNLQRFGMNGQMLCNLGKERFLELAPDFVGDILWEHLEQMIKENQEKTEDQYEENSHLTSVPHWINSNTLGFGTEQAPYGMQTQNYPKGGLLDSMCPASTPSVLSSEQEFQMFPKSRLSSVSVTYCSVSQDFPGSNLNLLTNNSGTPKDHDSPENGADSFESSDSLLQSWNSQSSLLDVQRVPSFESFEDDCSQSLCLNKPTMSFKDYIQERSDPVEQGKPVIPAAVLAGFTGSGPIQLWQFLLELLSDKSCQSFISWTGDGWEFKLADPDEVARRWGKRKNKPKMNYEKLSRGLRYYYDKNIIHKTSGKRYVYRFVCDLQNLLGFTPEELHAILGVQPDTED
The following applies: protein: recombinant; tags: N-terminal GST; dsDNA, one strand shown. Put shortly: as §1

A further assay has as its target T9, SPDEF (Homo sapiens, UniProt O95238 1-335).
T9 sequence: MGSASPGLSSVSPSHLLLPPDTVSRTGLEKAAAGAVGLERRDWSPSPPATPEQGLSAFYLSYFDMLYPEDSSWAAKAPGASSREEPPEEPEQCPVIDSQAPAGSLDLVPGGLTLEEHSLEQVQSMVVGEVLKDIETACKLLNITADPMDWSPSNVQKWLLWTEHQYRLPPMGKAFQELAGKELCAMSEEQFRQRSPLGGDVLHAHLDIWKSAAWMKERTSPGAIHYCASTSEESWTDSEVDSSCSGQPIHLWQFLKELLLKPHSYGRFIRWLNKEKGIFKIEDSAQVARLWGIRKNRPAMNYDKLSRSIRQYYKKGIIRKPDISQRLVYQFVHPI
The settings on record: protein: recombinant; tags: N-terminal GST; dsDNA, one strand shown. In short, it runs like this: as §1

A further assay addresses T10, ETV7 (Homo sapiens, UniProt Q9Y603 1-341).
T10 sequence: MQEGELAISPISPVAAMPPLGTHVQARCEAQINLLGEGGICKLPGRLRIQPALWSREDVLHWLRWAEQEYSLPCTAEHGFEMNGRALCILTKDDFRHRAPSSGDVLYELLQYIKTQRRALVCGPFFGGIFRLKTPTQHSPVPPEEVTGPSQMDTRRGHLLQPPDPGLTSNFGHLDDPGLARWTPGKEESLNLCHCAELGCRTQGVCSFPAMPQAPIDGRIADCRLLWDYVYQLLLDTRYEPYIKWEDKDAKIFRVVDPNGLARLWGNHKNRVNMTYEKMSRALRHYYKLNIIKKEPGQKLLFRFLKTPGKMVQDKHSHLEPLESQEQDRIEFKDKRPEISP
The following applies: protein: recombinant; tags: N-terminal GST; dsDNA, one strand shown. Put shortly: as §1

For another assay, the target named is T11, ELF5 (Homo sapiens, UniProt Q9UKW6-2 1-255).
T11 sequence: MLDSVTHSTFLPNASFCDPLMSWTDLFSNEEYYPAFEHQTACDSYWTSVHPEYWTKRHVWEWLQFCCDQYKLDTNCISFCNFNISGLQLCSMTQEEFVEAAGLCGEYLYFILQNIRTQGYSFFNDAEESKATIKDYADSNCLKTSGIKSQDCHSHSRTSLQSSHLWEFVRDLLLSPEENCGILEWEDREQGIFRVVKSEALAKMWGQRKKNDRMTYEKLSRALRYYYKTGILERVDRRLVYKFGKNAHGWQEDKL
The following applies: protein: recombinant; tags: N-terminal GST; dsDNA, one strand shown. In short, it runs like this: as §1

The target of the next assay is T12, ETV3 (Homo sapiens, UniProt P41162-2 1-143).
T12 sequence: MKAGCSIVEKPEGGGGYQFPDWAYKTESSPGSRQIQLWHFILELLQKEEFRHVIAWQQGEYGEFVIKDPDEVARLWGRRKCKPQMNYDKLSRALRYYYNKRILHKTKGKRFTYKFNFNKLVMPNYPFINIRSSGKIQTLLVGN
The settings on record: protein: recombinant; tags: N-terminal GST; dsDNA, one strand shown. In short, it runs like this:
as §1

The target in a further assay is ETV6 (Homo sapiens, UniProt P41212 1-452). The settings on record: protein: recombinant; tags: N-terminal GST; dsDNA, one strand shown. Put shortly:
as §1

ETV1, sequence (P50549 whole entry): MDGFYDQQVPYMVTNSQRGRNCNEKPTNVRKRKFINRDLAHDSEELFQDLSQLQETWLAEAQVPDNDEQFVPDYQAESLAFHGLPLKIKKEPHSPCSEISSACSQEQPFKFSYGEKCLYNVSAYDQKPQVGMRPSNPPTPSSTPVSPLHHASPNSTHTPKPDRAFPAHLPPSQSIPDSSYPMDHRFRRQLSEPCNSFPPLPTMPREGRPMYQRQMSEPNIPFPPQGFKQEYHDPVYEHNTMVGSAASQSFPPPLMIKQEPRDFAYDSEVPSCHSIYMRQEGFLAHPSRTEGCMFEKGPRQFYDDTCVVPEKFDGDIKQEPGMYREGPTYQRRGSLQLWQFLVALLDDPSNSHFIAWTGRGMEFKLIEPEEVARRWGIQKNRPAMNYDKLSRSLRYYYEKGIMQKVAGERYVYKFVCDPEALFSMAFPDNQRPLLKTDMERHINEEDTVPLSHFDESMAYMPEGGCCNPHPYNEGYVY
ELF4, sequence (Q99607 whole entry): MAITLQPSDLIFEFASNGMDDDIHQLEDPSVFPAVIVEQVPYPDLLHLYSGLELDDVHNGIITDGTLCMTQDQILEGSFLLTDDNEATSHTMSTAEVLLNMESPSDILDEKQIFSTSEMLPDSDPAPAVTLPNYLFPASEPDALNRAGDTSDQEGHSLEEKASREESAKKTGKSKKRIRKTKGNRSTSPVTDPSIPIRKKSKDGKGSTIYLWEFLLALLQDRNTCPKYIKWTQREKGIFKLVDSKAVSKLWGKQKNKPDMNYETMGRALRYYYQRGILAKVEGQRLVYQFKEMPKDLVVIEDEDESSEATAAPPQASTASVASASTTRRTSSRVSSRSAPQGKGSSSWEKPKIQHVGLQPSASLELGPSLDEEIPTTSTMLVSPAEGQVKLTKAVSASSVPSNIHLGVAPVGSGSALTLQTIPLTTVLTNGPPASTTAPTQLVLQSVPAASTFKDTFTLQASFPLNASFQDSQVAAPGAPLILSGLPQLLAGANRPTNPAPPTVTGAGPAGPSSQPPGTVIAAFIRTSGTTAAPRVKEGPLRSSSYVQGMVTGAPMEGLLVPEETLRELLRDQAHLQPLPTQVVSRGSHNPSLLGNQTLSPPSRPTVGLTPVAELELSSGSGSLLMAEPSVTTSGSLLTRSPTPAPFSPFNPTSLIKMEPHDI
CRX, sequence (O43186 whole entry): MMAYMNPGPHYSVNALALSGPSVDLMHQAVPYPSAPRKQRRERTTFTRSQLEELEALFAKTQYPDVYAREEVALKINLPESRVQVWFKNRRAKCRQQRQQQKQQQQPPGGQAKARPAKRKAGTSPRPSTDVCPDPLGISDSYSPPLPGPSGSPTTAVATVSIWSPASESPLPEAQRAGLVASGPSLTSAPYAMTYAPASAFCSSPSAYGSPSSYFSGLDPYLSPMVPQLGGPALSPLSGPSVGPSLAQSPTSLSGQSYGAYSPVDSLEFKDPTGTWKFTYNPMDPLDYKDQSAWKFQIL
HSF1, sequence (Q00613 whole entry): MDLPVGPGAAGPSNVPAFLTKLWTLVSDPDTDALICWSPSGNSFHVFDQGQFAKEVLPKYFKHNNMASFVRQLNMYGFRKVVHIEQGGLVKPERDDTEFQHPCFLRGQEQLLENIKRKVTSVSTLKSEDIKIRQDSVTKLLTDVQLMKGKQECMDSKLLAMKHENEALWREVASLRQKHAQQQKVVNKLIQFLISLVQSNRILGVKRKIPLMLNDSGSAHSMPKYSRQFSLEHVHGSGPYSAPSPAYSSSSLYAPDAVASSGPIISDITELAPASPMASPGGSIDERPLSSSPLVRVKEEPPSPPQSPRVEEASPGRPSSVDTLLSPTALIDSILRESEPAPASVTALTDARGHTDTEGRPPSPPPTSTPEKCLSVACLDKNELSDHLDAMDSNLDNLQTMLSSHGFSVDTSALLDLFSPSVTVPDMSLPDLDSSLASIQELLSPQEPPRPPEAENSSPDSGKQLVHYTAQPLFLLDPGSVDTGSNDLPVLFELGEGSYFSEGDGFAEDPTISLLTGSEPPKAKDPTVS
ETV5, sequence (P41161 whole entry): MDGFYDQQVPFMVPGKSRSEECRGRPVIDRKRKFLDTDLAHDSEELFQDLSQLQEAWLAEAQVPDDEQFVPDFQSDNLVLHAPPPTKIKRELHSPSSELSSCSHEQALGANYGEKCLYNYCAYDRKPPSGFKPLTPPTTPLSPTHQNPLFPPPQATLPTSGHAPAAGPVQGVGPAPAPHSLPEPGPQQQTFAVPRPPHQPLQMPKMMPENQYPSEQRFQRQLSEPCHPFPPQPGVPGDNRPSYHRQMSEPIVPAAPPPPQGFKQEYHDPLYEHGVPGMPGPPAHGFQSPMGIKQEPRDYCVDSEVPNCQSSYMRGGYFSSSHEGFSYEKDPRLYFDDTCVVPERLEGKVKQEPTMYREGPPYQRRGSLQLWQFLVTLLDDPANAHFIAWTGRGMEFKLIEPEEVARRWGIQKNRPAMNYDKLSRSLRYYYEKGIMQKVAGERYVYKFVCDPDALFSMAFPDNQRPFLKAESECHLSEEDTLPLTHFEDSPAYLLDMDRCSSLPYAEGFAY
ETV6, sequence (P41212 whole entry): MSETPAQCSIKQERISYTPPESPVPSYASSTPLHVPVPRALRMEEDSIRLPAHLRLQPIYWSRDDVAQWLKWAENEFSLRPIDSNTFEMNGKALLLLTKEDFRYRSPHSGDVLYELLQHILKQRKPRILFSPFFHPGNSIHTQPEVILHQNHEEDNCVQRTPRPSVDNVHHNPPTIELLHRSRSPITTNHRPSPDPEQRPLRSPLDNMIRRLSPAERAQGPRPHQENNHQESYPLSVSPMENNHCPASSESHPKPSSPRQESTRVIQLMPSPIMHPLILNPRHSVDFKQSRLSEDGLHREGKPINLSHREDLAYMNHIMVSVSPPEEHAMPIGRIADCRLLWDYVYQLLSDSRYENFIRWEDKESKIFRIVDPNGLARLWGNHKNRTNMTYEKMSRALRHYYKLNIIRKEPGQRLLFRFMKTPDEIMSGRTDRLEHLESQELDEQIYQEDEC

On to AATCCT, for which the binding signal is 1.32 fold enrichment (6-mer frequency, TF over GST control) with FEV; 1.43 fold enrichment (6-mer frequency, TF over GST control) with ETV5; 2.25 fold enrichment (6-mer frequency, TF over GST control) with HSF1; 1.3 fold enrichment (6-mer frequency, TF over GST control) with SPIC; 1.27 fold enrichment (6-mer frequency, TF over GST control) with ELF4; 1.33 fold enrichment (6-mer frequency, TF over GST control) in the assay with ELK4. Besides, the binding signal was 1.34 fold enrichment (6-mer frequency, TF over GST control) with ETV2; 1.25 fold enrichment (6-mer frequency, TF over GST control) with ELF3; 3.32 fold enrichment (6-mer frequency, TF over GST control) with CRX; 1.35 fold enrichment (6-mer frequency, TF over GST control) with ETV1; 1.21 fold enrichment (6-mer frequency, TF over GST control) with ERF; 1.24 fold enrichment (6-mer frequency, TF over GST control) in the assay with ETV3L. The binding signal is 1.32 fold enrichment (6-mer frequency, TF over GST control) in the assay with ETS2; 1.45 fold enrichment (6-mer frequency, TF over GST control) with SPDEF; 1.41 fold enrichment (6-mer frequency, TF over GST control) with ETV7; 1.61 fold enrichment (6-mer frequency, TF over GST control) in the assay with ELF5; 1.37 fold enrichment (6-mer frequency, TF over GST control) with ETV3; 1.29 fold enrichment (6-mer frequency, TF over GST control) in the assay with ETV6.
